Reference: paper PMC5540273 (PLoS ONE, 2017)

Test system: T1, AMPK-alpha1
T1 construct: gene PRKAA1
Details: concentration: 1 μM, replicates: in singlicate; n = 1
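Also: KINOMEscan kinase panel screen.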

Structure (SMILES) | %Inh [%]
O=C(Nc1ccc2c(c1)OCO2)NC1CCN(c2ccnc(NCc3ccc(F)cc3)n2)CC1 [GSK1379859] | 0
O=C(Nc1n[nH]c2cc(-c3ccccc3F)ccc12)C1CC1 [SB-733371] | 0
Cc1ccccc1COc1cc(-n2cnc3cc(Cl)ccc32)sc1C(N)=O [GW813349] | 0
Cc1nnc(-c2ccc(C)c(-c3ccc(C(=O)O)cc3)c2)o1 [GW608005] | 0
COc1ccc(-c2cc3c(C)nc(N)nc3n([C@H]3CC[C@H](O)CC3)c2=O)cn1 | 0
CCC(=O)c1c(-c2ccccc2)c2cc(Cl)ccc2c(=O)n1Cc1cc(S(C)(=O)=O)n(CC(F)F)n1 | 0
CC(C)(C)c1ccc(C(=O)Nc2cn3cc(-c4ccccc4)ccc3n2)cc1 | 0
Cc1c(Cn2c(C)nn3c(=O)cc(N4CCO[C@H](C)C4)nc23)cccc1C(F)(F)F [GSK2373690] | 0
COc1cccc(C2=C(Nc3cccc(C(=O)O)c3)C(=O)NC2=O)c1 [SB-390770] | 45
COc1cc2ncn(-c3cc(OCc4ccncc4)c(C(N)=O)s3)c2cc1OC [GSK336313] | 0
COc1ccc(-c2coc3ccc(-c4nnc(SCc5cccc(C#N)c5)o4)cc23)cc1 | 7
Nc1nc(-c2ccccc2F)c(-c2ccnc3ccccc23)s1 [GW560459] | 0
COC(=O)c1c(-c2ccccc2)c2cc(Br)ccc2c(=O)n1Cc1ccc(NC(=O)CCC(=O)O)cc1 | 21
COC(=O)c1c(-c2ccccc2)c2cc(Br)ccc2c(=O)n1Cc1ccc(S(C)(=O)=O)cc1 | 15
CCc1nc(-c2cccc(C)c2)c(-c2ccncc2)s1 | 0
COc1cc(Nc2ccnc3ccc(C(F)(F)F)cc23)cc(OC)c1OC [GW577382] | 0
COC(=O)c1c(-c2ccccc2)c2cc(C)ccc2c(=O)n1Cc1ccccc1 | 0
CN1C(=O)C(Nc2ccccc2)=C(c2ccccc2)C1=O [SB-300079] | 0

Structure (SMILES) | %Inh [%]
CCC(=O)c1c(-c2ccccc2)c2cc(Cl)ccc2c(=O)n1Cc1cc(C(=O)NC2CC2)n(C)n1 | 22
Nc1ncnc2c1ncn2-c1ccc(Cl)cc1 [AH2635] | 0
Cc1cccc(-c2cc(-c3c[nH]nc3-c3ccccn3)ccn2)c1 [GW679395] | 0
CN1C(=O)C(Nc2cc(Cl)c(O)c(Cl)c2)=C(c2ccc(Cl)cc2)C1=O [SB-404321] | 0
COc1cc2nccc(Nc3cccc(Oc4ccccc4)c3)c2cc1OC.Cl [GW284543] | 12
CCCC(=O)Nc1n[nH]c2ncc(-c3cccc4ccccc34)cc12 [SB-642057] | 37
COc1cccc(C2=C(N(C)c3ccccc3)C(=O)NC2=O)c1 [SB-334865] | 6
COc1ccc(-c2cc3c(C)nc(N)nc3n([C@H]3CC[C@H](OCCO)CC3)c2=O)cn1 | 5
Nc1ncnc2c1ncn2-c1cccc(F)c1 [SKF-97560] | 0
CN(C)c1cc(-c2ccc3c(N)n[nH]c3c2)nc(N)n1 [GSK2219329] | 0
COc1ccc(-n2cnc3c(N)ncnc32)cc1 [SKF-97236] | 16
Cn1c(=O)c(F)c(Nc2ccc(I)cc2F)c2c(=O)n(OC[C@H](O)CO)cnc21 | 0
COc1cc(Nc2nccc(N3CCC(NC(=O)C(C)c4ccc(Cl)cc4)C3)n2)cc(OC)c1OC (stereo not drawn) [GSK1379757] | 17
COc1cc2ncn(-c3cc(OCCCc4ccccc4)c(C(N)=O)s3)c2cc1OC [GSK205189] | 28
Cc1cccc(-c2nc(Nc3ccc4c(cnn4C)c3)c3ccccc3n2)n1 [GW876731] | 0
Nc1nc(N)c2nc(-c3ccccc3)[nH]c2n1 [SKF-12778] | 17
Cl.c1ccc(Cn2cnc3cc(Nc4ncnc5ccccc45)ccc32)cc1 [GW272142] | 0
Nc1nccc2scc(-c3ccc4c(c3)CCN4C(=O)Cc3ccccc3)c12 [GSK2576924] | 0

Test system: T2, AMPK-alpha2
T2 construct: gene PRKAA2
Details: concentration: 1 μM, replicates: in singlicate; n = 1

Structure (SMILES) | %Inh [%]
O=C(Nc1ccc2c(c1)OCO2)NC1CCN(c2ccnc(NCc3ccc(F)cc3)n2)CC1 [GSK1379859] | 0
O=C(Nc1n[nH]c2cc(-c3ccccc3F)ccc12)C1CC1 [SB-733371] | 0
Cc1ccccc1COc1cc(-n2cnc3cc(Cl)ccc32)sc1C(N)=O [GW813349] | 3
Cc1nnc(-c2ccc(C)c(-c3ccc(C(=O)O)cc3)c2)o1 [GW608005] | 0
COc1ccc(-c2cc3c(C)nc(N)nc3n([C@H]3CC[C@H](O)CC3)c2=O)cn1 | 0
CCC(=O)c1c(-c2ccccc2)c2cc(Cl)ccc2c(=O)n1Cc1cc(S(C)(=O)=O)n(CC(F)F)n1 | 8
CC(C)(C)c1ccc(C(=O)Nc2cn3cc(-c4ccccc4)ccc3n2)cc1 | 0
Cc1c(Cn2c(C)nn3c(=O)cc(N4CCO[C@H](C)C4)nc23)cccc1C(F)(F)F [GSK2373690] | 27
COc1cccc(C2=C(Nc3cccc(C(=O)O)c3)C(=O)NC2=O)c1 [SB-390770] | 16
COc1cc2ncn(-c3cc(OCc4ccncc4)c(C(N)=O)s3)c2cc1OC [GSK336313] | 0
COc1ccc(-c2coc3ccc(-c4nnc(SCc5cccc(C#N)c5)o4)cc23)cc1 | 0
Nc1nc(-c2ccccc2F)c(-c2ccnc3ccccc23)s1 [GW560459] | 1
COC(=O)c1c(-c2ccccc2)c2cc(Br)ccc2c(=O)n1Cc1ccc(NC(=O)CCC(=O)O)cc1 | 22
COC(=O)c1c(-c2ccccc2)c2cc(Br)ccc2c(=O)n1Cc1ccc(S(C)(=O)=O)cc1 | 9
CCc1nc(-c2cccc(C)c2)c(-c2ccncc2)s1 | 0
COc1cc(Nc2ccnc3ccc(C(F)(F)F)cc23)cc(OC)c1OC [GW577382] | 25
COC(=O)c1c(-c2ccccc2)c2cc(C)ccc2c(=O)n1Cc1ccccc1 | 0
CN1C(=O)C(Nc2ccccc2)=C(c2ccccc2)C1=O [SB-300079] | 1

Structure (SMILES) | %Inh [%]
CCC(=O)c1c(-c2ccccc2)c2cc(Cl)ccc2c(=O)n1Cc1cc(C(=O)NC2CC2)n(C)n1 | 5
Nc1ncnc2c1ncn2-c1ccc(Cl)cc1 [AH2635] | 0
Cc1cccc(-c2cc(-c3c[nH]nc3-c3ccccn3)ccn2)c1 [GW679395] | 0
CN1C(=O)C(Nc2cc(Cl)c(O)c(Cl)c2)=C(c2ccc(Cl)cc2)C1=O [SB-404321] | 0
COc1cc2nccc(Nc3cccc(Oc4ccccc4)c3)c2cc1OC.Cl [GW284543] | 0
CCCC(=O)Nc1n[nH]c2ncc(-c3cccc4ccccc34)cc12 [SB-642057] | 19
COc1cccc(C2=C(N(C)c3ccccc3)C(=O)NC2=O)c1 [SB-334865] | 13
COc1ccc(-c2cc3c(C)nc(N)nc3n([C@H]3CC[C@H](OCCO)CC3)c2=O)cn1 | 2
Nc1ncnc2c1ncn2-c1cccc(F)c1 [SKF-97560] | 0
CN(C)c1cc(-c2ccc3c(N)n[nH]c3c2)nc(N)n1 [GSK2219329] | 11
COc1ccc(-n2cnc3c(N)ncnc32)cc1 [SKF-97236] | 20
Cn1c(=O)c(F)c(Nc2ccc(I)cc2F)c2c(=O)n(OC[C@H](O)CO)cnc21 | 13
COc1cc(Nc2nccc(N3CCC(NC(=O)C(C)c4ccc(Cl)cc4)C3)n2)cc(OC)c1OC (stereo not drawn) [GSK1379757] | 0
COc1cc2ncn(-c3cc(OCCCc4ccccc4)c(C(N)=O)s3)c2cc1OC [GSK205189] | 0
Cc1cccc(-c2nc(Nc3ccc4c(cnn4C)c3)c3ccccc3n2)n1 [GW876731] | 17
Nc1nc(N)c2nc(-c3ccccc3)[nH]c2n1 [SKF-12778] | 14
Cl.c1ccc(Cn2cnc3cc(Nc4ncnc5ccccc45)ccc32)cc1 [GW272142] | 0
Nc1nccc2scc(-c3ccc4c(c3)CCN4C(=O)Cc3ccccc3)c12 [GSK2576924] | 21
